Assay [1] deals with T1, Tyrosine-protein kinase ITK/TSK (Homo sapiens) (UniProt Q08881).
T1 sequence (whole entry): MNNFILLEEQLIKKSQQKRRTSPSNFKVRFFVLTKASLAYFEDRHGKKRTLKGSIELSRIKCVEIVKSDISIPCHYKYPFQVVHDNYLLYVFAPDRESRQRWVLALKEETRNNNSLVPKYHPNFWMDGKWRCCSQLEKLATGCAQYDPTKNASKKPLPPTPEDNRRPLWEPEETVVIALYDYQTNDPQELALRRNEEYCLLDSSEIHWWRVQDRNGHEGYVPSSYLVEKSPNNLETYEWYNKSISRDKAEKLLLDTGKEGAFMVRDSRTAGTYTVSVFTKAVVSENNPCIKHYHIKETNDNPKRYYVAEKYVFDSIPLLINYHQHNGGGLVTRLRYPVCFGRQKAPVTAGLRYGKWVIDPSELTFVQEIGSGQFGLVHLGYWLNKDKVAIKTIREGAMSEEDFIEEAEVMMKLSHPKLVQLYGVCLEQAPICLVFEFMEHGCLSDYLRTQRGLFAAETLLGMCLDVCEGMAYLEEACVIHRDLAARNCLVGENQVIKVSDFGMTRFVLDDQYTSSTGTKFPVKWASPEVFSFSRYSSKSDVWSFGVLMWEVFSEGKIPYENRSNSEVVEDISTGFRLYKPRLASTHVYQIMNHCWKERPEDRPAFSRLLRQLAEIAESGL
The note with it: at 1 µM.

Assay [2] concerns the target Tyrosine-protein kinase JAK1 (Homo sapiens) (UniProt P23458). The conditions noted are these: at 0.1 µM.
Assay [3] has the same target. The conditions noted are these: at 1 µM.
The target of assay [4] is Tyrosine-protein kinase JAK2 (Homo sapiens) (UniProt O60674). The conditions noted are these: at 0.1 µM.
Tyrosine-protein kinase JAK2 (Homo sapiens), sequence (O60674 whole entry): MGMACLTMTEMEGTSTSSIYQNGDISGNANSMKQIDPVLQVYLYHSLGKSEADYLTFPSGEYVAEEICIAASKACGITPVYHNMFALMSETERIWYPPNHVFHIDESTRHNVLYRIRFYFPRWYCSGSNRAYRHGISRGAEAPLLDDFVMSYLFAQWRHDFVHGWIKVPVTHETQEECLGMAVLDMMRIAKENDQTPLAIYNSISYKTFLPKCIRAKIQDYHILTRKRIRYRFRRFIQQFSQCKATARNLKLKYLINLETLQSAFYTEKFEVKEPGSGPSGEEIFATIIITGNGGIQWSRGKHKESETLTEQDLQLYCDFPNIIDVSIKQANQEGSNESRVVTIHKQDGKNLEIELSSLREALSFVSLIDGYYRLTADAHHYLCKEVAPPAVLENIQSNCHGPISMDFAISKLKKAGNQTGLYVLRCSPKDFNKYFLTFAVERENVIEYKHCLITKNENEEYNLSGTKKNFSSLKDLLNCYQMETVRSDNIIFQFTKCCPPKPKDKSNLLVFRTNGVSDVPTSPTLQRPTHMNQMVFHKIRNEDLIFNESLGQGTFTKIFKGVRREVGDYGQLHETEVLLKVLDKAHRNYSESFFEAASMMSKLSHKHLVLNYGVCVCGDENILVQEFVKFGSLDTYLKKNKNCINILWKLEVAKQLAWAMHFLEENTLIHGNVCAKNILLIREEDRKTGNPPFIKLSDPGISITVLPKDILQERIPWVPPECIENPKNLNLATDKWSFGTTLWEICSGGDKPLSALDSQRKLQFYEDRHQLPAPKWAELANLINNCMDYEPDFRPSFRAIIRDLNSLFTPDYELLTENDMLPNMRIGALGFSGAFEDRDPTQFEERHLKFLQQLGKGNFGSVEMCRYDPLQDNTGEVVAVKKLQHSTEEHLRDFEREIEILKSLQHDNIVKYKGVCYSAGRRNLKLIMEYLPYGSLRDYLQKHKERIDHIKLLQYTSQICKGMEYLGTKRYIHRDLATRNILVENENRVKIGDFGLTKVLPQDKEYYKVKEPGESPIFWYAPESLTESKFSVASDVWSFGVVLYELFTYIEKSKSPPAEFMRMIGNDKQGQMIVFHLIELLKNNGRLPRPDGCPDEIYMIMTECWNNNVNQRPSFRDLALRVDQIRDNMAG
Assay [5] shares this target. The conditions noted are these: at 1 µM.
For assay [6], the target named is T2, Tyrosine-protein kinase JAK3 (Homo sapiens) (UniProt P52333).
T2 sequence (whole entry): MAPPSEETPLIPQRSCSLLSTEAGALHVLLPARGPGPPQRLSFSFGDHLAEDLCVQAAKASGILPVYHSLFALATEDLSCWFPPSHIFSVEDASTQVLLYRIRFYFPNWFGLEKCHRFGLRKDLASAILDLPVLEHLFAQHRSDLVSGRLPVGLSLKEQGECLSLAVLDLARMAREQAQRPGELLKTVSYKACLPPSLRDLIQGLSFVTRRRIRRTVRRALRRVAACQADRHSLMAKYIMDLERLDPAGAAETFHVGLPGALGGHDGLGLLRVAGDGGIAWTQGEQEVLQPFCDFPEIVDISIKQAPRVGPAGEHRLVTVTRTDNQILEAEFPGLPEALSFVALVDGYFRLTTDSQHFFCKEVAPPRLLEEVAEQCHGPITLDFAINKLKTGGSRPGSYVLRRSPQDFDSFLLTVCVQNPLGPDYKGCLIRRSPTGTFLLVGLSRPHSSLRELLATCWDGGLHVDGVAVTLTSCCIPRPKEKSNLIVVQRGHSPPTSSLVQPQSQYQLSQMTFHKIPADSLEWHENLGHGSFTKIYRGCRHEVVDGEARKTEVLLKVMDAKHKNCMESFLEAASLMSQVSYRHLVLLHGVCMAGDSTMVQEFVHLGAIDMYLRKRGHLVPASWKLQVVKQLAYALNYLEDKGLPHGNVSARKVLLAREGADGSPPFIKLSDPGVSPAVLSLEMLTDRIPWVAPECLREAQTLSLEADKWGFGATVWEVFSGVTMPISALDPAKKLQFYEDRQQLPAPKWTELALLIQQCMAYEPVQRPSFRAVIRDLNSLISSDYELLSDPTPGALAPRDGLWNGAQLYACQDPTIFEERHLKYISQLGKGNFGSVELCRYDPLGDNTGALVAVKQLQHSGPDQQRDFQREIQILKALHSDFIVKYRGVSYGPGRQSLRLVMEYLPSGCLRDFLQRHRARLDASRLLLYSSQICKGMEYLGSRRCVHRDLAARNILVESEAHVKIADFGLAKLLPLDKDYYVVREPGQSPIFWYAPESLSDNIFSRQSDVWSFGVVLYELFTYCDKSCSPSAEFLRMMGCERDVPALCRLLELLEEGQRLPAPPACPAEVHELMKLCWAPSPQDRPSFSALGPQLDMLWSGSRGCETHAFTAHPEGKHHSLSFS
The conditions noted are these: at 0.1 µM.

The target of assay [7] is T2, Tyrosine-protein kinase JAK3 (Homo sapiens). The conditions noted are these: at 1 µM.
The target of assay [8] is Vascular endothelial growth factor receptor 2 (Homo sapiens) (UniProt P35968). The conditions noted are these: at 0.1 µM.
Assay [9] shares this target. The conditions noted are these: at 1 µM.
The target in assay [10] is Mast/stem cell growth factor receptor Kit (Homo sapiens) (UniProt P10721). The conditions noted are these: at 0.1 µM.
Mast/stem cell growth factor receptor Kit (Homo sapiens), sequence (P10721 whole entry): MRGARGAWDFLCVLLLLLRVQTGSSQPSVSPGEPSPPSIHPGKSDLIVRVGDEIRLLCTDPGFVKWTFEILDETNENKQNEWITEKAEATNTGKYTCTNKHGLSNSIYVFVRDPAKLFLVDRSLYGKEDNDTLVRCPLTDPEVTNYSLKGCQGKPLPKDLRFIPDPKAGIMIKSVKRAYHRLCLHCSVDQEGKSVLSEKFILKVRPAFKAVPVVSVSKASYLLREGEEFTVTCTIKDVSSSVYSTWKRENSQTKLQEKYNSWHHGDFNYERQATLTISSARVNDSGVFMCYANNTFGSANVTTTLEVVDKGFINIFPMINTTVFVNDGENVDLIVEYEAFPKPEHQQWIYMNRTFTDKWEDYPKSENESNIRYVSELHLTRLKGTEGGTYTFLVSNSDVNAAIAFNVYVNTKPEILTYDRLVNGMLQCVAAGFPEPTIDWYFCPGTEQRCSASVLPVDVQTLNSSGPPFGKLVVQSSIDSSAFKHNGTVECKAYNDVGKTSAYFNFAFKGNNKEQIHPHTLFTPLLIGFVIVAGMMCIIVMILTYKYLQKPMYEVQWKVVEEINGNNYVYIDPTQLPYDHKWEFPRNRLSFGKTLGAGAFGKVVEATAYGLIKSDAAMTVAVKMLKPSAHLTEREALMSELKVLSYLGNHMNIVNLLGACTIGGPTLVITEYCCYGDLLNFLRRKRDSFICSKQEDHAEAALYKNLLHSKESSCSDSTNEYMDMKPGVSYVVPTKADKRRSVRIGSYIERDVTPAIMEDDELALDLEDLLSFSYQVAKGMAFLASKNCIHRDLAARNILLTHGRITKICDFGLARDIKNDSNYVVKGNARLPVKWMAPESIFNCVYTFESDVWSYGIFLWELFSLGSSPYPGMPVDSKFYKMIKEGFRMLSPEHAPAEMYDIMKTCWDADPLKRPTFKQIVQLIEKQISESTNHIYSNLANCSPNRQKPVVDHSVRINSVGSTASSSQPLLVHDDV
For assay [11] the target is unchanged. The note with it: at 1 µM.
The test system of assay [12] is Mast/stem cell growth factor receptor Kit (Homo sapiens), P10721 [D816V]. The conditions noted are these: at 0.1 µM.
Mast/stem cell growth factor receptor Kit (Homo sapiens), P10721 [D816V], sequence (P10721 whole entry D816V): as the sequence (P10721 whole entry) above, with D816V counted along it
The test system is the same in assay [13]. The note with it: at 1 µM.
Assay [14] has as its system Mast/stem cell growth factor receptor Kit (Homo sapiens), P10721 [T670I]. The note with it: at 0.1 µM.
Assay [15] shares this test system. The note with it: at 1 µM.
The test system of assay [16] is Mast/stem cell growth factor receptor Kit (Homo sapiens), P10721 [V560G]. The conditions noted are these: at 0.1 µM.
Mast/stem cell growth factor receptor Kit (Homo sapiens), P10721 [V560G], sequence (P10721 whole entry V560G): as the sequence (P10721 whole entry) above, with V560G counted along it
For assay [17] the test system is unchanged. The note with it: at 1 µM.
Assay [18] deals with Tyrosine-protein kinase Lck (Homo sapiens) (UniProt P06239). The note with it: at 0.1 µM.
Tyrosine-protein kinase Lck (Homo sapiens), sequence (P06239 2-509 limits assumed): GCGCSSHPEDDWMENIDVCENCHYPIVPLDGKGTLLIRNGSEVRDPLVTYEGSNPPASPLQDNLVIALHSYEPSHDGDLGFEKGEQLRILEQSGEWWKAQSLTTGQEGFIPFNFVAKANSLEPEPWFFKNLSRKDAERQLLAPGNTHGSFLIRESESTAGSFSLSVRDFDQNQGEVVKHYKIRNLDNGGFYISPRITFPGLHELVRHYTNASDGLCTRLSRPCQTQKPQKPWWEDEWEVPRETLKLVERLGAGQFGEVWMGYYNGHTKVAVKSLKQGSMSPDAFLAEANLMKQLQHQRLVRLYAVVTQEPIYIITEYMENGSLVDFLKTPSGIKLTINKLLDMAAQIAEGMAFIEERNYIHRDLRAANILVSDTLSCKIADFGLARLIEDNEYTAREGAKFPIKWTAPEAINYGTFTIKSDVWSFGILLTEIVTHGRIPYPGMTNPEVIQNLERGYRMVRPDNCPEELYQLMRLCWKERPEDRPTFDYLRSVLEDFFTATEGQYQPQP
For assay [19] the target is unchanged. The note with it: at 1 µM.
Assay [20] has as its target Leukocyte tyrosine kinase receptor (Homo sapiens) (UniProt P29376). The conditions noted are these: at 0.1 µM.

Structures are written as SMILES.

The record followed here is ChEMBL document CHEMBL1961873, “Compounds: GSK PKIS; Assays: Nanosyn kinase panel” (2012).

In general, inhibition refers to the change of the read-out against control, counted positive when it falls.

Leukocyte tyrosine kinase receptor (Homo sapiens), sequence (P29376 whole entry): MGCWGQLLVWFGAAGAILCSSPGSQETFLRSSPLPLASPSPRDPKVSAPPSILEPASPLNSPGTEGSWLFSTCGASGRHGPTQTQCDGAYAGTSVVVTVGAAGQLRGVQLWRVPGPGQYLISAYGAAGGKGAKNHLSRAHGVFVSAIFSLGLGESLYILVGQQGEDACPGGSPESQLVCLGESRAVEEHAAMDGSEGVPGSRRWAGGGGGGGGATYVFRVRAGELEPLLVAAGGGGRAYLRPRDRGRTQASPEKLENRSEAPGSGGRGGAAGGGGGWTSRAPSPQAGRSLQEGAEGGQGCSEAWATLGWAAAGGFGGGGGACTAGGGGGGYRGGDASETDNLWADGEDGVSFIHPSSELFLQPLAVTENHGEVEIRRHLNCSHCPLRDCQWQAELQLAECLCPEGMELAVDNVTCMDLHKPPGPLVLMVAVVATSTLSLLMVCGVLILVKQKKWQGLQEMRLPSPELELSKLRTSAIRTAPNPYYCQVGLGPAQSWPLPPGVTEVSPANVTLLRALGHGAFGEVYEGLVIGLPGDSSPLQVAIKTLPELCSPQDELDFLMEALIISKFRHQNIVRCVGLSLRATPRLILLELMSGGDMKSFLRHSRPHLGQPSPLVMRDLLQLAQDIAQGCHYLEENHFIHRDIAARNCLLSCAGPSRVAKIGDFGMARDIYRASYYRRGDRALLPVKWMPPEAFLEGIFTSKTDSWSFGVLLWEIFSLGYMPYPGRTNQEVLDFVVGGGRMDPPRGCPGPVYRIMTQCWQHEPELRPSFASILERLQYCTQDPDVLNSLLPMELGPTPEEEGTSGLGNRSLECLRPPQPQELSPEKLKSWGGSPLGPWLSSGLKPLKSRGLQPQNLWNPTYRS
Tyrosine-protein kinase JAK1 (Homo sapiens), sequence (P23458 whole entry): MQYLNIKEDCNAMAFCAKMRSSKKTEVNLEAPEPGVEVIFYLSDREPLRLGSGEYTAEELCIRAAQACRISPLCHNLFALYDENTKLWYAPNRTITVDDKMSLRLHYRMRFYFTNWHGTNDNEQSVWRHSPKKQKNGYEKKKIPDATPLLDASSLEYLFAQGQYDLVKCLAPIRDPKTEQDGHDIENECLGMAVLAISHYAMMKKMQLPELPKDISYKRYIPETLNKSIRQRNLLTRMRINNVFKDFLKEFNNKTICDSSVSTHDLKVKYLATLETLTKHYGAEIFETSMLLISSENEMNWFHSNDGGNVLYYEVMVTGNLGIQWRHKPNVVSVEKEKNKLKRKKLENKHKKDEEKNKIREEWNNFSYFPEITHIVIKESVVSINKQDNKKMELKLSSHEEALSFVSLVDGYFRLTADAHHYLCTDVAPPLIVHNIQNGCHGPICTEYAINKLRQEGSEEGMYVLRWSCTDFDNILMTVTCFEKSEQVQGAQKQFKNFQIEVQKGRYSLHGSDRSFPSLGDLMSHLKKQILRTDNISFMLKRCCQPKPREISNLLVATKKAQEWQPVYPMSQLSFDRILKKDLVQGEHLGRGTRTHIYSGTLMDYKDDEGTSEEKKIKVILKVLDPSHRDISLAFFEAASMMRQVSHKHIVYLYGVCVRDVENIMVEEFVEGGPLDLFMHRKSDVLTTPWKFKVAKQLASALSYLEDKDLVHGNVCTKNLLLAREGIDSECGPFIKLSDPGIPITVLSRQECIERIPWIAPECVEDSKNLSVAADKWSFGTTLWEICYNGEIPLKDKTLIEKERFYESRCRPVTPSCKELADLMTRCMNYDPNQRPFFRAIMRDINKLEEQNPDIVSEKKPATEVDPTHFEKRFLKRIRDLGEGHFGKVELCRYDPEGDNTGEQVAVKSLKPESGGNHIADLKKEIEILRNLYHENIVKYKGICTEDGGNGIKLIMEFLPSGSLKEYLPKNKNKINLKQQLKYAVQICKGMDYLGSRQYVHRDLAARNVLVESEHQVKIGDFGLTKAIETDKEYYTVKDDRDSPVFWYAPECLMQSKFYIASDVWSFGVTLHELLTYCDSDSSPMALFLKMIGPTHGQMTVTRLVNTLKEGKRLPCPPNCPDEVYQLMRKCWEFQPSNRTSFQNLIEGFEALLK
Mast/stem cell growth factor receptor Kit (Homo sapiens), P10721 [T670I], sequence (P10721 whole entry T670I): as the sequence (P10721 whole entry) above, with T670I counted along it

For the compound `COc1ccccc1Nc1ncc(-c2ccccc2)o1`, the inhibition in [1] is 3.07%; in assay [2], 4.14%; in assay [3], 5.2%; in assay [4] it was 0.56%; in assay [5], -0.51%; in [6] it was -3.6%. For the same compound, the inhibition in assay [7] was -1.96%; in assay [8], 10.6%; in assay [9], 19.2%; in assay [10] it was 78.2%; in assay [11], 98.2%; in assay [12], 4.74%. Further, the inhibition came to 6.9% in [13]; 17.8% in assay [14]; 77.7% in assay [15]; 31.5% in assay [16]; 85.5% in assay [17]; 4.55% in assay [18]. Also, the inhibition in assay [19] stood at 9.64%; in assay [20], 3.5%.
For the compound `O=C(Nc1n[nH]c2nc(-c3ccco3)c(Br)cc12)C1CC1`, the inhibition is 23.7% in assay [1]; 2.41% in [2]; -1.14% in assay [3]; 1.5% in assay [4]; 1.59% in [5]; -1.04% in [6]. For the same compound, the inhibition was 1.18% in [7]; 5.71% in assay [8]; 15.5% in assay [9]; 6.02% in [10]; 4.71% in assay [11]; 4% in [12]. The inhibition in assay [13] is -1.99%; in [14], 2.25%; in [15] it was 1.3%; in assay [16], 1.23%; in [17], 1.62%; in [18], 1.39%. For the same compound, the inhibition in assay [19] was 6.71%; in assay [20], 1.93%.
Consider `Cc1ccc(C(=O)NC2CCCCC2)cc1-c1ccc(C(=O)NCC2CC2)cc1`, for which the inhibition in assay [1] came to 2.35%; in assay [2], 9.94%; in [3], 9.1%; in assay [4] it was 3.28%; in assay [5], 4.08%; in [6], 0.78%. The inhibition in assay [7] is 3.02%; in [8], 7.88%; in assay [9] it was 8.4%; in assay [10], 4.54%; in assay [11], 4.9%; in [12], 3.74%. Moreover, the inhibition in assay [13] was 0.6%; in [14], 0.04%; in [15], 0.31%; in assay [16], 3.05%; in [17], 4.51%; in [18] it was 1.49%. The inhibition in assay [19] is 2.85%; in assay [20], 0.67%.
`CC1=C(C(=O)Nc2ccc3[nH]ncc3c2)C(c2ccc(Cl)c(Cl)c2)CC(=O)N1` (stereo not given): the inhibition is 0.67% in assay [1]; 5.41% in assay [2]; 36.6% in assay [3]; 1.94% in assay [4]; 23.5% in [5]; 0.78% in [6]. Moreover, the inhibition in assay [7] is 18%; in assay [8], 3.14%; in assay [9], 5.12%; in [10], 3.22%; in assay [11] it was 2.48%; in assay [12], -0.94%. Moreover, the inhibition in [13] came out at 1.14%; in assay [14] it was 0.21%; in [15] it was 1.52%; in assay [16] it was 2.42%; in assay [17], 4.56%; in [18], 4.63%. The inhibition in assay [19] is 30%; in assay [20], 1.06%.
With `Cc1cccc(-c2n[nH]cc2-c2ccc3ncccc3n2)n1`, the inhibition in [1] was 1.48%; in assay [2] it was -0.09%; in assay [3] it was 3.85%; in assay [4] it was -0.23%; in assay [5], -0.14%; in assay [6], 0.65%. For the same compound, the inhibition in [7] is 3.06%; in [8], 61.3%; in [9], 83.2%; in assay [10], -0.25%; in assay [11], 2.16%; in assay [12], 3.77%. For the same compound, the inhibition in assay [13] was 18%; in assay [14], -0.33%; in assay [15], -0.51%; in assay [16], 3.48%; in [17], -0.13%; in assay [18] it was 0.45%. Besides, the results for the inhibition in assay [19] and in assay [20] were 4.51% and 0.62%, respectively.
